Compounds without any hit were thinned out: in the full panel of roughly 79,000, 15% have a hit. Activity calls are given as the source filed them. Rule as the data show it: active = growth inhibition above about 70%; inactive = the rest.
Tests used:
[1] = NCI Yeast Anticancer Drug Screen. Data for the rad52 strain (AID 147);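 also: 0% = growth of vehicle-treated control cultures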; details: S. cerevisiae rad52 mutant growth inhibition, active compounds read high
How it was run: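 Here a repair-compromised yeast strain receives each compound; its growth is then quantified and normalised to vehicle-only controls.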

[2] = NCI Yeast Anticancer Drug Screen. Data for the wt1 strain (AID 149);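 also: 0% = growth of vehicle-treated wt1 cultures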; details: S. cerevisiae wt1 strain (SPY 50644) growth inhibition, active compounds read high
How it was run: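 Using yeast strain wt1, compound-induced growth inhibition was determined against vehicle-treated cultures.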

[3] = NCI Yeast Anticancer Drug Screen. Data for the rad50EPP+ strain (AID 151);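 also: 0% = growth of vehicle-treated control cultures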; details: S. cerevisiae rad50 mutant strain, active compounds read high
How it was run: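 Read-out is yeast growth inhibition relative to vehicle; cells used were the rad50EPP+ strain.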

[4] = NCI Yeast Anticancer Drug Screen. Data for the mgt1 strain (AID 153); details: S. cerevisiae mgt1 mutant growth inhibition, active compounds read high
How it was run: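 Measured: inhibition of mgt1 yeast growth by compound, normalized to vehicle-treated cultures.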

[5] = NCI Yeast Anticancer Drug Screen. Data for the rad50 strain (AID 155);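 also: 0% = growth of vehicle-only cultures of the same strain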; details: S. cerevisiae rad50 strain growth inhibition, active compounds read high
How it was run: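 Relative growth inhibition (compound vs vehicle) was measured in yeast with a defined repair-gene alteration.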

[6] = NCI Yeast Anticancer Drug Screen. Data for the mec2-1 strain (AID 157); details: S. cerevisiae mec2-1 strain, active compounds read high
How it was run: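 Using mec2-1 yeast: add compound, measure growth, express inhibition versus vehicle-treated cultures.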

[7] = NCI Yeast Anticancer Drug Screen. Data for the rad14 strain (AID 159);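 also: 0% = growth of vehicle-treated control cultures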; details: S. cerevisiae rad14 strain growth inhibition, active compounds read high
How it was run: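 Screen for anticancer potential: a yeast strain altered in DNA damage repair is grown with compound, and reduced growth is quantified against vehicle controls.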

[8] = NCI Yeast Anticancer Drug Screen. Data for the sgs1 mgt1 strain (AID 161);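 also: 0% = growth of cultures given vehicle only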; details: S. cerevisiae sgs1 mgt1 strain, active compounds read high
How it was run: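 Growth of a repair-deficient yeast mutant was monitored after compound treatment and expressed as inhibition relative to vehicle-treated cultures.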

[9] = NCI Yeast Anticancer Drug Screen. Data for the CLN2oe strain (AID 163);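 also: 0% = growth of vehicle-only control cultures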; details: S. cerevisiae CLN2oe strain, active compounds read high
How it was run: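 Whole-cell yeast growth assay. A strain engineered for altered cell-cycle control received compound, and inhibition relative to vehicle-treated cultures was recorded.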

[10] = NCI Yeast Anticancer Drug Screen. Data for the cln2 rad14 strain (AID 165);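 also: 0% = growth equal to vehicle treated cultures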; details: S. cerevisiae cln2 rad14 strain, active compounds read high
How it was run: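 Yeast strain cln2 rad14, bearing defects in cell cycle control and DNA repair, serves as the test system; values reflect growth inhibition compared with vehicle.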

[11] = NCI Yeast Anticancer Drug Screen. Data for the bub3 strain (AID 167); details: S. cerevisiae bub3 mutant strain, active compounds read high
How it was run: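 Screening used yeast with an engineered genetic alteration affecting cell cycle control. Compound-exposed cultures were compared with vehicle cultures, and reduced growth was taken as inhibition.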

[12] = NCI Yeast Anticancer Drug Screen. Data for the wt2 strain (AID 169);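 also: 0% = growth of vehicle-treated yeast cultures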; details: S. cerevisiae wt2 strain growth inhibition, active compounds read high
How it was run: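 Treated yeast vs. vehicle-treated yeast: growth inhibition determined.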

[13] = NCI Yeast Anticancer Drug Screen. Data for the mlh1 strain (AID 171);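 also: 0% = growth of vehicle-treated control cultures of the same strain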; details: S. cerevisiae mlh1 strain growth inhibition, active compounds read high
How it was run: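 A yeast strain with a defined genetic lesion serves as the test organism. Cultures receive compound or vehicle, and growth is measured.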

[14] = NCI Yeast Anticancer Drug Screen. Data for the sgs1 strain (AID 173);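 also: 0% = growth of vehicle-only control cultures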; details: S. cerevisiae sgs1 mutant, active compounds read high
How it was run: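 A genetically defined yeast mutant is incubated with the test compound, and its growth is compared to that of the same strain given vehicle.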

[15] = NCI Yeast Anticancer Drug Screen. Data for the mlh1 rad18 strain (AID 175); details: S. cerevisiae mlh1 rad18 strain growth inhibition, active compounds read high
How it was run: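 Steps: expose repair-defective yeast to compound; measure growth; express inhibition against vehicle-treated controls.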

[16] = NCI Yeast Anticancer Drug Screen. Data for the rad18 strain (AID 177); details: S. cerevisiae rad18 mutant growth inhibition, active compounds read high
How it was run: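 Measured value is growth inhibition of a yeast strain bearing a DNA repair alteration, referenced to vehicle-treated cells.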

[17] = at 5.0 µM (retest, dose inferred, filed as 0.5)
[18] = at 50.0 µM (retest, dose inferred, filed as 5.0)

Measured: growth inhibition

Oc1ccc(-c2nc(-c3ccc(F)cc3)c(-c3ccc4ccccc4n3)[nH]2)cc1
inactive: [1]; at 1.2 µM -48% | [1]; at 3.7 µM -41% | [2]; at 1.2 µM -60% | [2]; at 3.7 µM -54% | [2]; at 11.0 µM 64% | [2]; at 33.0 µM 18% | [3]; at 1.2 µM -43% | [3]; at 3.7 µM -37% | [3]; at 11.0 µM -26% | [3]; at 33.0 µM -16% | [3]; at 100.0 µM -18% | [4]; at 1.2 µM -28% | [4]; at 3.7 µM -31% | [5]; at 1.2 µM -31% | [5]; at 3.7 µM -44% | [5]; [17] 19% | [5]; [18] 54% | [6]; at 1.2 µM -40% | [6]; at 3.7 µM -27% | [6]; [17] 16% | [6]; at 11.0 µM 69% | [6]; [18] 63% | [7]; at 1.2 µM -51% | [7]; at 3.7 µM -49% | [7]; at 11.0 µM -6% | [8]; [17] 0% | [8]; [18] -41% | [9]; at 1.2 µM -5% | [9]; at 3.7 µM -8% | [10]; [17] 13% | [10]; [18] -33% | [11]; at 1.2 µM -32% | [11]; at 3.7 µM -20% | [11]; [17] 5% | [11]; [18] -31% | [12]; at 1.2 µM -56% | [12]; at 3.7 µM -40% | [13]; at 1.2 µM -44% | [13]; at 3.7 µM -37% | [13]; at 11.0 µM 36% | [14]; at 1.2 µM -34% | [14]; at 3.7 µM -38% | [15]; [17] 27% | [16]; at 1.2 µM -28% | [16]; at 3.7 µM -36%
active: [1]; at 11.0 µM 85% | [1]; at 33.0 µM 96% | [1]; at 100.0 µM 88% | [2]; at 100.0 µM 94% | [4]; at 11.0 µM 81% | [4]; at 33.0 µM 97% | [4]; at 100.0 µM 92% | [5]; at 11.0 µM 76% | [5]; at 33.0 µM 97% | [5]; at 50.0 µM 90.5% | [5]; at 100.0 µM 94% | [6]; at 33.0 µM 98% | [6]; at 50.0 µM 93% | [6]; at 100.0 µM 96% | [7]; at 33.0 µM 94% | [7]; at 100.0 µM 91% | [8]; at 50.0 µM 92.2% | [9]; at 11.0 µM 93% | [9]; at 33.0 µM 98% | [9]; at 100.0 µM 94% | [10]; at 50.0 µM 90.6% | [11]; at 11.0 µM 96% | [11]; at 33.0 µM 98% | [11]; at 50.0 µM 91.8% | [11]; at 100.0 µM 90% | [12]; at 11.0 µM 96% | [12]; at 33.0 µM 96% | [12]; at 100.0 µM 93% | [13]; at 33.0 µM 98% | [13]; at 100.0 µM 94% | [14]; at 11.0 µM 97% | [14]; at 33.0 µM 98% | [14]; at 100.0 µM 90% | [15]; [18] 70% | [15]; at 50.0 µM 85.8% | [16]; at 11.0 µM 96% | [16]; at 33.0 µM 97% | [16]; at 100.0 µM 94%

CCc1c(Cl)c(C)cc(O)c1Cl
active: [1]; at 100.0 µM 96% | [2]; at 100.0 µM 72% | [3]; at 100.0 µM 89% | [4]; at 100.0 µM 95% | [5]; [18] 91% | [5]; at 50.0 µM 91.4% | [5]; at 100.0 µM 94% | [6]; [18] 94% | [6]; at 50.0 µM 84.7% | [6]; at 100.0 µM 93% | [7]; at 100.0 µM 90% | [8]; at 50.0 µM 86.2% | [9]; at 100.0 µM 75% | [10]; at 50.0 µM 77.2% | [11]; at 50.0 µM 92.6% | [11]; at 100.0 µM 85% | [12]; at 100.0 µM 92% | [13]; at 100.0 µM 82% | [14]; at 100.0 µM 91% | [15]; [18] 85% | [15]; at 50.0 µM 89.5%
inactive: [1]; at 1.2 µM 4% | [1]; at 3.7 µM -9% | [1]; at 11.0 µM 8% | [1]; at 33.0 µM 22% | [2]; at 1.2 µM -31% | [2]; at 3.7 µM -18% | [2]; at 11.0 µM -33% | [2]; at 33.0 µM -33% | [3]; at 1.2 µM -27% | [3]; at 3.7 µM -13% | [3]; at 11.0 µM 8% | [3]; at 33.0 µM 42% | [4]; at 1.2 µM 19% | [4]; at 3.7 µM 5% | [4]; at 11.0 µM 29% | [4]; at 33.0 µM 49% | [5]; at 1.2 µM -27% | [5]; at 3.7 µM -30% | [5]; [17] 38% | [5]; at 11.0 µM -27% | [5]; at 33.0 µM 23% | [6]; at 1.2 µM -10% | [6]; at 3.7 µM 1% | [6]; [17] 46% | [6]; at 11.0 µM 5% | [6]; at 33.0 µM 12% | [7]; at 1.2 µM -8% | [7]; at 3.7 µM -46% | [7]; at 11.0 µM -19% | [7]; at 33.0 µM 4% | [8]; [17] -26% | [8]; [18] 46% | [9]; at 1.2 µM -7% | [9]; at 3.7 µM -18% | [9]; at 11.0 µM -4% | [9]; at 33.0 µM 6% | [10]; [17] 32% | [10]; [18] 44% | [11]; at 1.2 µM -8% | [11]; at 3.7 µM -19% | [11]; [17] 3% | [11]; at 11.0 µM -7% | [11]; at 33.0 µM 20% | [11]; [18] 53% | [12]; at 1.2 µM -35% | [12]; at 3.7 µM -30% | [12]; at 11.0 µM -26% | [12]; at 33.0 µM -9% | [13]; at 1.2 µM 6% | [13]; at 3.7 µM -7% | [13]; at 11.0 µM 12% | [13]; at 33.0 µM 19% | [14]; at 1.2 µM -4% | [14]; at 3.7 µM -4% | [14]; at 11.0 µM 5% | [14]; at 33.0 µM 33% | [15]; [17] 35%
